# In PubChem BioAssay AID1159580 (chemical genetic matrix, 2015):
# Several values for one entry are separate records, joined by “and”; a condition that tells them apart may be missing. Equal values may be shown once. The whole screen tested about 5,500 compounds, of which about 2,000 (36%) were called active. About 18% were inconclusive and are not listed. Cut-off read from the data, not from the text of the source: active = normalized growth mostly below about 0.91 (no sharp cut-off); inconclusive = no clear call, values can overlap the other calls; inactive = mostly above about 0.92. The list shows a part of the results.
# Experiment: chemical genetic growth profiling, strain panel (AID 1159580);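 note: tested at 20 µM; growth read once vehicle control cultures reached saturation at 30 °C; 1 = growth at the plate median or of vehicle wells; lower values mean less growth of the strain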
# Settings: S. cerevisiae deletion strains, growth OD
structure (smiles),measurement,setting,value
O=C(O)c1ccccc1-c1c2cc(Br)c(=O)cc-2oc2[c]([Hg])c(O)c(Br)cc12,normalized growth,"locus YAL013W, strain DEP1, stronger effect = lower value",0.0843 (active)
same,normalized growth,"locus YAL021C, strain ccr4, stronger effect = lower value",1.01 (inactive)
same,normalized growth,"locus YAL026C, strain drs2, stronger effect = lower value",1.04 (inactive)
same,normalized growth,"locus YAL030W, strain snc1, stronger effect = lower value",1.03 (inactive)
same,normalized growth,"locus YBL061C, strain skt5, stronger effect = lower value",1.04 (inactive)
same,normalized growth,"locus YBR009C, strain hhf1, stronger effect = lower value",1.03 (inactive)
same,normalized growth,"locus YBR021W, strain FUR4, stronger effect = lower value",0.61 (active)
same,normalized growth,"locus YBR023C, strain chs3, stronger effect = lower value",1.04 (inactive)
same,normalized growth,"locus YBR171W, strain sec66, stronger effect = lower value",1.06 (inactive)
same,normalized growth,"locus YBR229C, strain ROT2, stronger effect = lower value",0.972 (inactive)
same,normalized growth,"locus YBR231C, strain swc5, stronger effect = lower value",1.04 (inactive)
same,normalized growth,"locus YBR279W, strain paf1, stronger effect = lower value",0.594 (active)
same,normalized growth,"locus YCL011C, strain gbp2, stronger effect = lower value",1.05 (inactive)
same,normalized growth,"locus YCL016C, strain dcc1, stronger effect = lower value",1.06 (inactive)
same,normalized growth,"locus YCL029C, strain bik1, stronger effect = lower value",0.996 (inactive)
same,normalized growth,"locus YCR088W, strain abp1, stronger effect = lower value",1.03 (inactive)
same,normalized growth,"locus YDL005C, strain med2, stronger effect = lower value",1.02 (inactive)
same,normalized growth,"locus YDL035C, strain GPR1, stronger effect = lower value",0.453 (active)
same,normalized growth,"locus YDL040C, strain nat1, stronger effect = lower value",1.05 (inactive)
same,normalized growth,"locus YDL074C, strain BRE1, stronger effect = lower value",0.866 (inactive)
same,normalized growth,"locus YDL101C, strain DUN1, stronger effect = lower value",0.936 (inactive)
same,normalized growth,"locus YDL134C, strain PPH21, stronger effect = lower value",0.102 (active)
same,normalized growth,"locus YDL185W, strain tfp1, stronger effect = lower value",0.622 (active)
same,normalized growth,"locus YDL192W, strain arf1, stronger effect = lower value",0.0635 (active)
same,normalized growth,"locus YDR001C, strain nth1, stronger effect = lower value",1.04 (inactive)
same,normalized growth,"locus YDR069C, strain doa4, stronger effect = lower value",1.02 (inactive)
same,normalized growth,"locus YDR101C, strain arx1, stronger effect = lower value",1.01 (inactive)
same,normalized growth,"locus YDR137W, strain rgp1, stronger effect = lower value",1.2 [resistant] (active)
same,normalized growth,"locus YDR150W, strain NUM1, stronger effect = lower value",0.732 (active)
same,normalized growth,"locus YDR159W, strain sac3, stronger effect = lower value",1.05 (inactive)
same,normalized growth,"locus YDR162C, strain NBP2, stronger effect = lower value",0.736 (active)
same,normalized growth,"locus YDR195W, strain ref2",0.982 (inactive)
same,normalized growth,"locus YDR297W, strain sur2, stronger effect = lower value",1.04 (inactive)
same,normalized growth,"locus YDR318W, strain mcm21, stronger effect = lower value",0.07 (active)
same,normalized growth,"locus YDR334W, strain swr1, stronger effect = lower value",1.03 (inactive)
same,normalized growth,"locus YDR335W, strain msn5, stronger effect = lower value",1.03 (inactive)
same,normalized growth,"locus YDR388W, stronger effect = lower value",0.0603 (active)
same,normalized growth,"locus YDR392W, strain spt3, stronger effect = lower value",0.796 (inactive)
same,normalized growth,"locus YDR502C, strain sam2, stronger effect = lower value",0.814 (active)
same,normalized growth,"locus YEL003W, strain gim4, stronger effect = lower value",1.02 (inactive)
same,normalized growth,"locus YEL037C, strain rad23, stronger effect = lower value",1.03 (inactive)
same,normalized growth,"locus YEL061C, strain CIN8 (second series), stronger effect = lower value",1.05 (inactive)
same,normalized growth,"locus YEL061C, strain CIN8, stronger effect = lower value",0.984 (inactive)
same,normalized growth,"locus YER015W, strain faa2, stronger effect = lower value",1.04 (inactive)
same,normalized growth,"locus YER016W, strain bim1, stronger effect = lower value",1.06 (inactive)
same,normalized growth,"locus YER110C, stronger effect = lower value",0.655 (active)
same,normalized growth,"locus YER111C, strain swi4, stronger effect = lower value",1.03 (inactive)
same,normalized growth,"locus YER155C, strain BEM2 (second series), stronger effect = lower value",1.03 (inactive)
same,normalized growth,"locus YER155C, strain BEM2, stronger effect = lower value",1.02 (inactive)
same,normalized growth,"locus YER167W, strain BCK2, stronger effect = lower value",0.0686 (active)
same,normalized growth,"locus YFR010W, strain ubp6, stronger effect = lower value",1.02 (inactive)
same,normalized growth,"locus YGL078C, strain dbp3, stronger effect = lower value",0.0613 (active)
same,normalized growth,"locus YGL086W, strain mad1, stronger effect = lower value",0.0593 (active)
same,normalized growth,"locus YGL167C, strain pmr1, stronger effect = lower value",1.06 (inactive)
same,normalized growth,"locus YGL173C, strain kem1, stronger effect = lower value",0.973 (inactive)
same,normalized growth,"locus YGL227W, strain vid30, stronger effect = lower value",1.05 (inactive)
same,normalized growth,"locus YGL240W, strain doc1, stronger effect = lower value",1 (inactive)
same,normalized growth,"locus YGL248W, strain PDE1, stronger effect = lower value",0.0521 (active)
same,normalized growth,"locus YGL253W, strain hxk2, stronger effect = lower value",1.02 (inactive)
same,normalized growth,"locus YGR078C, strain PAC10, stronger effect = lower value",0.369 (active)
same,normalized growth,"locus YGR135W, strain pre9, stronger effect = lower value",0.0708 (active)
same,normalized growth,"locus YGR229C, strain SMI1, stronger effect = lower value",0.106 (active)
same,normalized growth,"locus YGR252W, strain gcn5, stronger effect = lower value",0.178 (active)
same,normalized growth,"locus YHR013C, strain ard1, stronger effect = lower value",0.121 (active)
same,normalized growth,"locus YHR027C, strain rpn1, stronger effect = lower value",1.01 (inactive)
same,normalized growth,"locus YHR030C, strain SLT2, stronger effect = lower value",0.146 (active) and 0.163 (active)
same,normalized growth,"locus YHR079C, strain IRE1 (second series), stronger effect = lower value",0.884 (active)
same,normalized growth,"locus YHR079C, strain IRE1, stronger effect = lower value",0.406 (active)
same,normalized growth,"locus YHR094C, strain hxt1, stronger effect = lower value",0.0904 (active)
same,normalized growth,"locus YHR129C, strain ARP1, stronger effect = lower value",0.939 (inactive)
same,normalized growth,"locus YHR142W, strain chs7, stronger effect = lower value",0.951 (inactive)
same,normalized growth,"locus YHR200W, strain rpn10, stronger effect = lower value",0.0659 (active)
same,normalized growth,"locus YIL066C, strain RNR3, stronger effect = lower value",0.0637 (active)
same,normalized growth,"locus YIL073C, strain SPO22, stronger effect = lower value",0.127 (active)
same,normalized growth,"locus YIL125W, strain kgd1, stronger effect = lower value",0.0621 (active)
same,normalized growth,"locus YIR030C, strain dcg1, stronger effect = lower value",1 (inactive)
same,normalized growth,"locus YJL092W, strain hpr5, stronger effect = lower value",1.04 (inactive)
same,normalized growth,"locus YJL095W, strain BCK1 (second series), stronger effect = lower value",1.03 (inactive)
same,normalized growth,"locus YJL095W, strain BCK1, stronger effect = lower value",0.834 (inactive) and 0.144 (active)
same,normalized growth,"locus YJL115W, strain asf1, stronger effect = lower value",1.03 (inactive)
same,normalized growth,"locus YJL129C, strain trk1, stronger effect = lower value",1.12 (inactive)
same,normalized growth,"locus YJL134W, strain LCB3, stronger effect = lower value",1.02 (inactive)
same,normalized growth,"locus YJL154C, strain vps35, stronger effect = lower value",1.04 (inactive)
same,normalized growth,"locus YJL164C, strain tpk1, stronger effect = lower value",1.01 (inactive)
same,normalized growth,"locus YJL166W, strain qcr8, stronger effect = lower value",1.02 (inactive)
same,normalized growth,"locus YJL168C, strain set2, stronger effect = lower value",0.0944 (active)
same,normalized growth,"locus YJL187C, strain SWE1 (second series), stronger effect = lower value",0.955 (inactive)
same,normalized growth,"locus YJL187C, strain SWE1, stronger effect = lower value",1.01 (inactive)
same,normalized growth,"locus YJR043C, strain POL32, stronger effect = lower value",0.868 (inactive)
same,normalized growth,"locus YJR066W, strain TOR1, stronger effect = lower value",0.439 (active)
same,normalized growth,"locus YJR075W, strain HOC1, stronger effect = lower value",0.946 (inactive)
